Compound activity from PubChem BioAssay.
The list is not random: actives were taken first. Their share in the collection is about 9.2%.
Rab9 promoter act: Rab9 promoter activation | Huh7 Rab9 promoter-luciferase reporter, luminescence, 24 h | Potency, µM (series often up to 9.22 µM), for the others: top-dose activation, negative = inhibition, hits mostly activators | 320,000 compounds, 2.8% hits | AID 485297; note: % of control where 0% means no effect; nearly all actives have a fitted effect of over 60% in size
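Measured in stably transfected Huh7 cells bearing a Rab9 promoter–luciferase construct: 24 h compound treatment at 37 °C, followed by luminescence detection.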
NPC1 prom act: activates the NPC1 promoter; Potency, µM (series often up to 9.22 µM), inactives show top-dose activation, hits mostly activators; AID 485313; 320,000 compounds, 2.4% hits; Huh7 NPC1 promoter luciferase reporter, 24 h; note: % of control where 0% means no effect; nearly all actives have a fitted effect of over 60% in size
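Luminescence from an NPC1 promoter-driven luciferase reporter in stably transfected Huh7 cells was measured after 24 h compound treatment at 37 °C, followed by 10 min ambient incubation with luciferase detection reagent.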
FLuc modulator: inhibits or activates purified firefly luciferase, miR-21 counter-screen | 360,000 compounds, 6.9% hits | Potency, µM (highest dose often 57.5 µM), without a hit: at the highest dose activity change, negative = inhibition, usual class: inhibitors | purified FLuc, Km substrates, luminescence inhibition | AID 588342;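 note: plate controls were vehicle for no effect and reference inhibitor for full effect; nearly all actives have a fitted effect of over 55% in size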
Target sequence (P08659 whole entry, looked up): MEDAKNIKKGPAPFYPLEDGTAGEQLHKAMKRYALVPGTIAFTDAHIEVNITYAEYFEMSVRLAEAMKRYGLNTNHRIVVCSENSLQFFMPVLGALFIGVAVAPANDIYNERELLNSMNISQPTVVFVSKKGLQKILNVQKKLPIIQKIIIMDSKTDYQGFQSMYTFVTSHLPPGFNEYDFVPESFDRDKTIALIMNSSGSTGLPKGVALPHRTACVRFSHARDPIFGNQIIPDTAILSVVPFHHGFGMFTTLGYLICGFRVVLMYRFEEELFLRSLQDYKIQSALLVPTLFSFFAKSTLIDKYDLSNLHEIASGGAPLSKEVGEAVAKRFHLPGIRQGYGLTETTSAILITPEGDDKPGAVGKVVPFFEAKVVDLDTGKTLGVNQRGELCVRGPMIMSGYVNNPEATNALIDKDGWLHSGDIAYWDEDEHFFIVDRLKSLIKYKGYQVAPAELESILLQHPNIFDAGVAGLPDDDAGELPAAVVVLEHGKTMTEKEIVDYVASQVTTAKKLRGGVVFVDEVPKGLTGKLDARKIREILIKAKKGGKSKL
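Biochemical qHTS of compounds, final roughly 60 µM downward over six points, against 10 nM purified firefly luciferase using Km concentrations of substrates (10 uM D-luciferin, 10 uM ATP) in Tris acetate pH 7.5 buffer; luminescence output.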
ELG1 genotox: induces genotoxicity in HEK293T cells with luciferase-tagged ELG1 | Potency, µM (highest dose often 46 µM), inactives show at the highest dose activity change, positive = activation, usual class: activators | HEK293T ELG1-luciferase reporter, luminescence, 16 h | 330,000 compounds, 1.3% hits; note: % of control where 0% means no effect; nearly all actives have a fitted effect of over 60% in size
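ELG1-luciferase HEK293T cells, 2,000/well; compound pinned in; 16 hr, 37 °C, 5% CO2; ONE-Glo, 30 min RT; luminescence on CCD imager.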
ELG1 DNA repair: ELG1-dependent DNA repair inhibition; 330,000 compounds, 2.3% hits; Potency, µM (top dose mostly 46.1 µM), for inactives: at the top dose activity change, negative = inhibition, most hits filed as inhibitors; HEK293T ELG1-luciferase reporter, luminescence, 16 h; DNA damage induced by 5-fluorouridine; AID 504467; note: % is set by controls: 0 for no effect and ±100 for the full control effect; nearly all actives have a fitted effect of over 55% in size
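Overnight (16 hr) co-exposure of 2,000 cells/well to 5-fluorouridine and compound at 37 °C preceded detection. Luciferase was quantified via ONE-Glo luminescence; loss of signal denotes inhibition.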
SMN2 splice enh: increases expression of the SMN2 splice variant; HEK293 SMN2-luciferase splicing reporter, luminescence, 30-36 h; Potency, µM (series often up to 46.1 µM), for inactives: at the highest dose activity change, positive = activation, most hits filed as activators; 210,000 compounds, 2.8% hits; AID 1458; note: % of control where 0% means no effect; nearly all actives have a fitted effect of over 55% in size
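HEK293 cells carry an SMN2 […]–luciferase reporter in which exon 7 inclusion puts luciferase in frame. Cells were plated 10-12 h before compound addition, then incubated 30-36 h at 37C. ONE-Glo luminescence was read; sodium butyrate at 4.5 mM final served as control.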
The depositor's hits bear a star; [ ] = dose if it differs, or a comment. Calls come from the whole dose curve; as a rule, active = well fitted curve in the direction sought with a large enough effect; inconclusive = small, poorly fitted or top-dose-only effect, or another doubt; inactive = no such curve, though single readings can be large; an effect the other way counts as inactive or inconclusive. Potency is the fitted concentration of half-maximal effect.

For COc1cccc(CNC(=O)CN2C(=O)COc3ccc(S(=O)(=O)N4CCC(C)CC4)cc32)c1 the results were Rab9 promoter act -2%, NPC1 prom act -1%, FLuc modulator 4%, ELG1 genotox -2%[9.26 µM] and ELG1 DNA repair 1%.
For C/C(CC(=O)Nc1cc(Cl)ccc1Cl)=N\NC(=O)COc1cccc(C)c1 the results were Rab9 promoter act 4%, NPC1 prom act 2%, FLuc modulator 0%, ELG1 genotox 5% and ELG1 DNA repair 0%.
Screening COc1cc(C(=O)NCCCCc2ccccc2)cc(OC)c1OC returned Rab9 promoter act -1%, NPC1 prom act -5%, FLuc modulator -3%, ELG1 genotox -6% and ELG1 DNA repair -10%.
`CC1CCc2sc(C(=O)NNC(=S)NC3CC3)cc2C1` (centres undefined) gave Rab9 promoter act 1.1µM*, NPC1 prom act inconclusive, FLuc modulator -16%, ELG1 genotox 2% and ELG1 DNA repair inconclusive.
Screening CCOc1ccccc1NC(=O)Nc1nnc(N2CCCCCC2)s1 returned FLuc modulator 15µM*.
`COc1ccc(-n2nnnc2C2CCN(S(=O)(=O)c3cccc(C(F)(F)F)c3)CC2)cc1` gave FLuc modulator -7% and SMN2 splice enh 7%.
For CC(=Nc1ccc(C)cc1C)c1sc2ccccc2c1O the results were Rab9 promoter act 3.5µM*, NPC1 prom act inconclusive, FLuc modulator 0.76µM*, ELG1 genotox inconclusive, ELG1 DNA repair inconclusive and SMN2 splice enh 11µM*.
For COc1ccc(C2CC(c3ccc4ccccc4c3)=NN2C(=O)COC(=O)C2CCC(=O)N2)cc1 (centres undefined) the results were Rab9 promoter act 1.1µM*, NPC1 prom act 1.6µM*, FLuc modulator 24µM*, ELG1 genotox inconclusive, ELG1 DNA repair inconclusive and SMN2 splice enh 14µM*.
`CC(C)Cn1c(N)c(C(=O)CSc2nc3ccccc3c(=O)n2CCCN2CCOCC2)c(=O)n(C)c1=O` gave Rab9 promoter act -4%, NPC1 prom act 1%, FLuc modulator -3%, ELG1 genotox 7%, ELG1 DNA repair inconclusive and SMN2 splice enh -8%.
O=C(NC1CC1)C1=C[C@@H](C2CCCCC2)C[C@@H](OCc2ccc(CO)cc2)O1 was read as Rab9 promoter act 2%, NPC1 prom act -4%, FLuc modulator inconclusive, ELG1 genotox -1% and ELG1 DNA repair inconclusive.
Screening C=CCc1cccc2cc(C(=O)O)c(=O)oc12 returned Rab9 promoter act 1%, NPC1 prom act -1%, FLuc modulator 2%, ELG1 genotox 0%, ELG1 DNA repair 10% and SMN2 splice enh -10%.
`Cc1ccc(-n2nnc(-c3cnc4ccccc4c3)n2)cc1` gave Rab9 promoter act 0.32µM*, NPC1 prom act 0.89µM*, FLuc modulator 0.43µM*, ELG1 genotox 1.6µM* and ELG1 DNA repair inconclusive.
Screening COc1cc(NC(=O)CCc2c(C)nn(-c3ccc(N4CCCCC4)nn3)c2C)cc(OC)c1OC returned FLuc modulator 19µM*.
CC1CC(C)CN(S(=O)(=O)c2ccc(C(C)(C)C)cc2)C1 (centres undefined) was read as Rab9 promoter act -10%, NPC1 prom act -4%, FLuc modulator 1%, ELG1 genotox -12%, ELG1 DNA repair -17% and SMN2 splice enh -14%.
CCN(CC)S(=O)(=O)c1ccc2c(c1)c(=O)c(C(=O)N1CCN(c3cc(C)ccc3C)CC1)cn2C was read as FLuc modulator -3% and SMN2 splice enh -15%.
`N#C/C(=C/c1cn(CC(=O)O)c2ccccc12)C(=O)NCc1ccccc1` gave Rab9 promoter act -6%, NPC1 prom act -1%, FLuc modulator inconclusive, ELG1 genotox -1%, ELG1 DNA repair 3% and SMN2 splice enh 9%.
Screening Cc1ccc(CSc2nc3cccnc3n2Cc2ccc(C(=O)NCc3cccs3)cc2)cc1 returned FLuc modulator 0.95µM*.
For Oc1ccc(/C=N/Nc2nc(N3CCCCCC3)nc(N3CCCCCC3)n2)c(O)c1 the results were Rab9 promoter act 0%, NPC1 prom act -1%, FLuc modulator 1%, ELG1 genotox -16%, ELG1 DNA repair inconclusive and SMN2 splice enh -19%.
CN(/N=C/c1cc(Br)cc(Br)c1O)c1cccc(C(F)(F)F)n1 was read as Rab9 promoter act -1%, NPC1 prom act 13%, FLuc modulator -3%, ELG1 genotox -6% and ELG1 DNA repair 7.3µM*.
O=C(Nc1ccc2c(c1)CCCN2C(=O)c1ccccc1)c1ccccc1 was read as Rab9 promoter act inconclusive, NPC1 prom act 26%, FLuc modulator 13µM*, ELG1 genotox -6% and ELG1 DNA repair inconclusive.
CNC(=O)CSc1nnc(NC(=O)C2CC(=O)N(c3ccccc3OC)C2)s1 (centres undefined) was read as Rab9 promoter act 5%, NPC1 prom act 4%, FLuc modulator -7%, ELG1 genotox 4% and ELG1 DNA repair -13%.
For C#CCNC(=O)C1=C[C@H](C(C)(C)C)C[C@H](OCc2ccc(CO)cc2)O1 the results were Rab9 promoter act -5%, NPC1 prom act 1%, FLuc modulator 0%, ELG1 genotox 6% and ELG1 DNA repair 0%.
For Brc1ccc(-c2nnc(-c3cccc(Br)c3)o2)cc1 the results were Rab9 promoter act -34%, NPC1 prom act 3.2µM*, FLuc modulator 9.5µM*, ELG1 genotox 19%, ELG1 DNA repair 11% and SMN2 splice enh 23%.
For Cc1cccc(C(=O)O/N=C2\CCSc3ccc(C)cc32)c1 the results were Rab9 promoter act 19%, NPC1 prom act -1%, FLuc modulator inconclusive, ELG1 genotox -3%, ELG1 DNA repair 20% and SMN2 splice enh -10%.
`COc1ccc(-c2cc(C(=O)N3CCOCC3)no2)cc1` gave Rab9 promoter act 0.45µM*, NPC1 prom act 0.35µM*, FLuc modulator 1.5µM*, ELG1 genotox 0.41µM* and ELG1 DNA repair inconclusive.
For CC(=O)Nc1ccc2oc(-c3ccccc3)nc2c1 the results were Rab9 promoter act 2.5µM*, NPC1 prom act 1.3µM*, FLuc modulator 7.6µM*, ELG1 genotox inconclusive, ELG1 DNA repair inconclusive and SMN2 splice enh 10µM*.
`CC(C)CCn1c(C(C)O)nc2ccccc21` (centres undefined) gave Rab9 promoter act 4%, NPC1 prom act 0%, FLuc modulator 7%, ELG1 genotox -1%, ELG1 DNA repair -14% and SMN2 splice enh -23%.
